Bioassay records deposited in PubChem BioAssay by several laboratories.
Many of the other results were omitted from the sample, so hits are more common in it than they were.
S1P2 ag = S1P2 receptor agonists, primary screen, cell-based; activation, % at 4.5 µM; Sphingosine 1-phosphate receptor 2 (Homo sapiens), O95136; hit rate 0.46% among 97,000; S1P2-expressing cell line, agonist reporter read-out; in the data active means activation above about 16%;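 further: 0% = vehicle low control and 100% = maximal reference agonist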
Target sequence (O95136 whole entry, looked up): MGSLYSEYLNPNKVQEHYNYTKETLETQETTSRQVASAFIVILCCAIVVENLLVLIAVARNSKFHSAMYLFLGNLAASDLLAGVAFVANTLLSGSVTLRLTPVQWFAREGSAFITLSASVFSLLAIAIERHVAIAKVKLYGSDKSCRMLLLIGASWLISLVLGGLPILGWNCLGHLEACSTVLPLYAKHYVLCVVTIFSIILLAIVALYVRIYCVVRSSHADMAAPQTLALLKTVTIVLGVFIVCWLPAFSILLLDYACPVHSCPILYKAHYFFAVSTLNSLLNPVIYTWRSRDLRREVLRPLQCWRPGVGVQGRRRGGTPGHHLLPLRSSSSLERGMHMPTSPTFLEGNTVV
PostGolgi yeast = phenotypic screen on post-Golgi transport, primary screen | post-Golgi transport phenotypic cell assay | inhibition, % at 10 µM | hit rate 0.9% among 98,000 | AID 739, 2007; in the data active means inhibition above about 30%;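 further: yeast cells grown in 1536-well plates; yeast grown about 18 h at 30C before absorbance read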
S1P2 blocker = human S1P2 receptor antagonists, primary screen, cell-based; Sphingosine 1-phosphate receptor 2 (Homo sapiens), O95136; cell-based S1P2 antagonist assay, inhibition at 5 uM; inhibition, % at 5 µM; hit rate 0.21% among 97,000; AID 736, 2007; in the data active means inhibition above about 45%;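 further: CRE beta-lactamase reporter cells expressing human S1P2 stimulated with S1P; 0% = agonist at EC80 alone and 100% = agonist plus reference antagonist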
GALR2 antag = GALR2 antagonists in receptor-expressing cells, primary screen; antagonist mode; inhibition, % at 4 µM; Galanin receptor type 2 (Homo sapiens), O43603; hit rate 0.39% among 140,000;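 further: cells stimulated with galanin 1-16 at roughly its EC80; 0% = agonist challenge control and 100% = basal control without agonist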
GALR2 ag = GALR2 receptor agonists, primary screen, cell-based; GALR2-expressing cells, agonist activation read-out; activation, % (test concentration not listed); hit rate 0.48% among 140,000; in the data active means activation above about 5%, passing the limit was not always enough;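 further: 0% = vehicle buffer wells and 100% = reference agonist at full effect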
PostGolgi ctrl = growth inhibition of yeast control strain, primary screen, counter-screen for post-Golgi transport modulator project; efflux-deficient yeast background strain, growth absorbance A615, 16 h; inhibition, % at 10 µM; hit rate 5% among 98,000; AID 738, 2007; in the data active means inhibition above about 30%
GALR2 ant conf = GALR2 antagonists, retest of hits, confirmation, cell-based. AID 866, 2007. inhibition, % at 4 µM. GALR2-expressing cells, antagonist mode, inhibition. hit rate 60% among 480. shares compounds with GALR2 antag;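 further: cells stimulated with galanin at about its EC80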
BLA inhib ctr = inhibitors of NFAT-driven beta-lactamase reporter, confirmation, counter-screen for GALR2 antagonist project, CHO NFAT-bla cells, FRET readout; inhibition, % at 4.2 µM; thapsigargin-stimulated; hit rate 36% among 480; AID 867, 2007; shares compounds with GALR2 antag;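 active means inhibition above the mean inhibition across tested compounds plus 3 SD, cut at about 27% in these data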;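 further: 0% = 500 nM thapsigargin stimulated wells and 100% = unstimulated BSA only wells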
The depositor's hits bear a star. Unless noted, no stated cut-off is given here; in the data, active means inhibition above about 27%; inactive means the rest.

What do the screens show for `COc1ccc(NC(=O)C(NC(=O)c2ccc(=O)[nH]c2)c2ccc(OC)cc2)cc1` (configuration not stated)?
GALR2 antag: -3; GALR2 ag: -2

What do the screens show for `CC1=C(C)/C(=N\OS(=O)(=O)c2ccccc2)C=CC1=O`?
S1P2 ag: -1; PostGolgi yeast: -5; S1P2 blocker: 96*; GALR2 antag: 77*; GALR2 ag: -2; PostGolgi ctrl: 27; GALR2 ant conf: 78*; BLA inhib ctr: 71*

Results for O=C(c1ccco1)N1CCN(c2ncnc3c2[nH]c2ccc(Br)cc23)CC1 ?
S1P2 ag: 13; PostGolgi yeast: 11; S1P2 blocker: -25; GALR2 antag: 10; GALR2 ag: 0; PostGolgi ctrl: 19

How did COc1cccc(/C=N/Nc2nc(N3CCCC3)nc(N3CCCC3)n2)c1O do in these assays?
S1P2 ag: -10; PostGolgi yeast: 0; S1P2 blocker: -6; GALR2 antag: 29*; GALR2 ag: -1; PostGolgi ctrl: 26; GALR2 ant conf: 17; BLA inhib ctr: 3

Results for Cc1cc(NCCCO)n2c(nc3ccccc32)c1C#N ?
GALR2 antag: -6; GALR2 ag: 0

What do the screens show for `CC(C)n1nnc2c(=O)oc3ccccc3c21`?
GALR2 antag: -5; GALR2 ag: -2

How did CCOCCCNc1ncnc2c1[nH]c1ccccc12 do in these assays?
S1P2 ag: -5; PostGolgi yeast: 1; S1P2 blocker: 20; GALR2 antag: 29*; GALR2 ag: -1; PostGolgi ctrl: -1; GALR2 ant conf: 25; BLA inhib ctr: 16

What do the screens show for `CCCC(=O)OCCn1c(Br)nc2c1c(=O)[nH]c(=O)n2C`?
S1P2 ag: -13; PostGolgi yeast: -1; S1P2 blocker: -5; GALR2 antag: 30*; GALR2 ag: -1; PostGolgi ctrl: 14; GALR2 ant conf: 25; BLA inhib ctr: 0

Results for COC1(OC)C(/C=C/c2ccc(Cl)cc2)C(C#N)(C#N)C1(OC)OC (configuration not stated) ?
S1P2 ag: -4; S1P2 blocker: -2; GALR2 antag: -16; GALR2 ag: -4

Results for O=[N+]([O-])c1cc(-c2ncccn2)c([N+](=O)[O-])s1 ?
GALR2 antag: 45*; GALR2 ag: -1; GALR2 ant conf: 55*; BLA inhib ctr: 26

Results for O=C(OCn1ncc(Br)c(Br)c1=O)c1c(F)cccc1F ?
S1P2 ag: -7; PostGolgi yeast: 57*; S1P2 blocker: 69*; GALR2 antag: 96*; GALR2 ag: -5; PostGolgi ctrl: 26; GALR2 ant conf: 94*; BLA inhib ctr: 98*

Results for CCN(CC)c1ccc(/C=C2/SC(=O)N(C(C)C)C2=O)o1 ?
GALR2 antag: 45*; GALR2 ag: 3; GALR2 ant conf: 3; BLA inhib ctr: 5

What do the screens show for `COC(=O)c1cc2sccc2n1CC(=O)N1CCCc2ccccc21`?
S1P2 ag: -2; PostGolgi yeast: 11; S1P2 blocker: 10; GALR2 antag: -5; GALR2 ag: -2; PostGolgi ctrl: 14

What do the screens show for `Cc1ccccc1-c1ccc(C(=O)Nc2cccc(F)c2)o1`?
GALR2 antag: -5; GALR2 ag: -2

What do the screens show for `Cc1ccccc1Cc1c(C)nc2c(C(=O)N3CCN(Cc4ccc5c(c4)OCO5)CC3)cnn2c1C`?
S1P2 ag: -6; S1P2 blocker: -23; GALR2 antag: 7; GALR2 ag: -1

Results for CCOC(=O)C(O)(CC(=O)Nc1cc(F)ccc1C)C(F)(F)F (configuration not stated) ?
S1P2 ag: -1; S1P2 blocker: 7; GALR2 antag: 29*; GALR2 ag: -2; GALR2 ant conf: 8; BLA inhib ctr: 5

How did O=C(COC(=O)c1cccc(S(=O)(=O)N2CCc3ccccc32)c1)Nc1ccc(Cl)cn1 do in these assays?
GALR2 antag: -11; GALR2 ag: 0

Results for c1ccc(C(c2c[nH]c3ccccc23)c2c[nH]c3ccccc23)nc1 ?
S1P2 ag: -4; PostGolgi yeast: -5; S1P2 blocker: -21; GALR2 antag: -6; GALR2 ag: 0; PostGolgi ctrl: 8

Results for Cc1cc(C)c2[nH]c(=O)c(CN(Cc3cccs3)C(=S)NCC3CCCO3)cc2c1 (configuration not stated) ?
GALR2 antag: 3; GALR2 ag: 0

Results for c1ccc2c(c1)[nH]c1c(NCC3CCCO3)ncnc12 (configuration not stated) ?
S1P2 ag: -11; PostGolgi yeast: 10; S1P2 blocker: 10; GALR2 antag: 28*; GALR2 ag: 0; PostGolgi ctrl: 3; GALR2 ant conf: 27*; BLA inhib ctr: 5

Results for O=C(OCn1ncc(Cl)c(Cl)c1=O)c1ccccc1Cl ?
S1P2 ag: -3; PostGolgi yeast: 79*; S1P2 blocker: 84*; GALR2 antag: 95*; GALR2 ag: -3; PostGolgi ctrl: 25; GALR2 ant conf: 93*; BLA inhib ctr: 82*

What do the screens show for `CCN(CC)c1ccc(/C=N/Nc2nc3ccccc3[nH]2)c(O)c1`?
S1P2 ag: 1; PostGolgi yeast: -5; S1P2 blocker: 3; GALR2 antag: 43*; GALR2 ag: 0; PostGolgi ctrl: 0; GALR2 ant conf: 45*; BLA inhib ctr: 15

What do the screens show for `CC1=C/C(=N\NC(=O)c2ccccc2)CC1`?
GALR2 antag: 1; GALR2 ag: 0

What do the screens show for `O=C(Cc1ccccc1)Nc1ccc(-c2nnc(-c3ccco3)o2)cc1`?
S1P2 ag: -7; PostGolgi yeast: 1; S1P2 blocker: 1; GALR2 antag: 5; GALR2 ag: 1; PostGolgi ctrl: 16

What do the screens show for `O=C(NC(Cc1ccccc1)C(=O)Oc1ccc2c(C(F)(F)F)cc(=O)oc2c1)OCc1ccccc1` (configuration not stated)?
GALR2 antag: 32*; GALR2 ag: 0; GALR2 ant conf: 20; BLA inhib ctr: 23

Results for CC(=O)Nc1nc(C(F)(F)F)cs1 ?
GALR2 antag: 5; GALR2 ag: -2

What do the screens show for `Cc1cccc(C(=O)NNC(=O)CN2C(=O)c3ccccc3C2=O)c1`?
GALR2 antag: 1; GALR2 ag: -1

How did Clc1ccc2nc(N3CCNCC3)nc(-c3ccccc3)c2c1 do in these assays?
S1P2 ag: 59*; PostGolgi yeast: 25; S1P2 blocker: 2; GALR2 antag: 35*; GALR2 ag: 24*; PostGolgi ctrl: 14; GALR2 ant conf: 30*; BLA inhib ctr: 50*
